PubChem BioAssay (NCI)
The panel holds about 83,000 compounds, 20% with a hit somewhere; the sample as a whole holds those more often.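 Interpretation: 100, growth as untreated; towards 0, rising growth inhibition; 0, no net growth; 0 to -100, cell death. Compounds scoring below 10 were considered active.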 Calls of active or inactive are those of the source.

Tested on: HL-60(TB) leukemia
Experiment: NCI-60 one-dose screen, 48 h (100 = growth as untreated, 0 = no growth, -100 = all killed)
Details: 10 µM unless noted

Row | SMILES | growth
1 | CC(=O)c1cc(O)ccc1O | 62.1% (inactive)
2 | Cc1cc(O)c(C2=NN(c3ccc(S(N)(=O)=O)cc3)C(c3ccccc3O)C2)cc1Cl (stereo not given) | -35.4% (active)
3 | Nn1c(-c2ccc(Cl)cc2)nc2c(-c3ccc(Cl)cc3)nc3ccc(Cl)cc3c2c1=O | 43.4% (inactive)
4 | O=S(=O)(O)CCI | 99.5% (inactive)
5 | COc1ccc(NC(=O)c2sc3nc(C)c(C(O)c4ccccc4)cc3c2N)cc1 (stereo not given) | -51.9% (active)
6 | COc1ccc(-c2cnc3ccnn3c2-c2cc(OC)c(OC)c(OC)c2)cc1 | -22% (active)
7 | COc1ccc(/C=N/NC(N)=S)cc1 | 88.9% (inactive)
8 | CCNCCNc1cc(-c2ccc(C(F)(F)F)cc2)c(C#N)c2nc3ccccc3n12 | -65.9% (active)
9 | CC[C@H](Nc1nc(N)nc(C)c1C#N)c1nc2cccc(NCc3ccc(C(=O)NO)cc3)c2c(=O)n1-c1ccccc1 | 2.45% (active)
10 | CC(=O)[C@@H]1CC[C@]2(C(=O)n3ccnc3)CC[C@]3(C)[C@H](CC[C@@H]4[C@@]5(C)Cc6c([nH]c7ccccc67)C(C)(C)[C@@H]5CC[C@]43C)[C@@H]12 | 90.9% (inactive)
11 | COc1cc(CNS(=O)(=O)c2ccc(C)cc2)ccc1OCc1cn(-c2ccccc2)nn1 | 85.2% (inactive)
12 | COc1ccc(-c2nc3ccccn3c2/C=C/C(=O)c2cc(OC)c(OC)c(OC)c2)cc1OC | 9.67% (active)
13 | C#CCOc1cccc(Nc2ncnc3c(NC(=O)CCl)cccc23)c1 | -59.1% (active)
14 | Clc1cc(Cl)c2nc(-c3ccc(-c4ccc(/C=N/NC5=NCCN5)cc4)s3)cn2c1 | 98.4% (inactive)
15 | O=c1cc(-c2ccccc2)nc2cc(-c3ccco3)[nH]n12 | 82.7% (inactive)
16 | COc1cc(NC(=O)NCc2ccco2)ccc1-c1ccc(NC(=O)NCc2ccco2)cc1OC | 57.4% (inactive)
17 | CCCCCCCCC/C(=N\NC(=O)c1ccncc1)c1ccc(O)c(O)c1O | 0.166% (active)
18 | CC(C)(C)c1nc(-c2cccc(NS(=O)(=O)c3c(F)cccc3F)c2F)c(-c2ccnc(N)n2)s1 | 35.1% (inactive)
19 | O=C1/C(=C/c2ccc(-c3ccccc3C(F)(F)F)o2)SC(=S)N1CCc1ccc(O)cc1 | 20.8% (inactive)
20 | CN1CCN(C(=O)OCc2nc3c(N4CCOCC4)nc(Cl)nc3n2C)CC1 | -53.4% (active)

Row | SMILES | growth
21 | COc1cc(/C=C/C(=O)C(C(=O)/C=C/c2ccc(OC(=O)CCNc3nnc(C)s3)c(OC)c2)C(=O)CCNc2nnc(C)s2)ccc1OC(=O)CCNc1nnc(C)s1 | -40.1% (active)
22 | CN1CCN(CC(=O)Nc2ccc3ncnc(Nc4ccc(Oc5cccc(C(F)(F)F)c5)c(Cl)c4)c3c2)CC1 | -35.7% (active)
23 | COC(=O)C1=C(C(=O)Nc2cccnc2)C2OC1(C(Cc1ccccc1)Oc1ccccc1)C1OC21 (stereo not given) | -56.2% (active)
24 | Cc1c(NC(=O)c2sc3nc4c(cc3c2N)CN(Cc2ccccc2)CC4)cccc1C(F)(F)F | 3.22% (active)
25 | CC(C)(C)OC(=O)N1Cc2cc3ccccc3nc2C1CO (stereo not given) | 92.8% (inactive)
26 | Cc1cc(N2CCN(CCNc3ccnc4cc(Cl)ccc34)CC2)nc(N2CCOCC2)n1 | 44.8% (inactive)
27 | COc1cc2c(cc1OCCCCCCN1CCN(c3ncnc4ccccc34)CC1)N=CC1CCCN1C2=O (stereo not given) | -43.3% (active)
28 | O=C(CSc1nnc(-c2cc(-c3ccccc3)nc3ccccc23)o1)c1ccc(Br)cc1 | 99.4% (inactive)
29 | O=C1COc2ccccc2C(=O)N1CCCCNc1ccccc1 | -36.5% (active)
30 | O=C1/C(=C\c2cccc(OCCCCCOc3ccc(Cl)cc3)c2)N=C2SCCCN12 | 36% (inactive)
31 | CCOC(=O)c1c(-c2ccc(Cl)cc2)c(C#N)c(=O)n(-c2ccccc2CC)c1N | 144% (inactive)
32 | O=C1Nc2c(ccc(Cl)c2Cl)/C1=C\c1ccc(C(F)(F)F)cc1 | 51.8% (inactive)
33 | CC(=O)N[C@@H](CCC(N)=O)C(=O)O | 107% (inactive)
34 | Cc1cc[n+](CCCCCCCCCC[n+]2ccc(C)cc2)cc1 | 95.3% (inactive)
35 | COC1NC(Cl)=C(C#N)C(C#N)(C#N)C1(C)C (stereo not given) | 92.9% (inactive)
36 | O=S(=O)(NCCNc1nccc(-c2c(-c3cccc(F)c3)nc3occn23)n1)c1ccc(C(F)(F)F)cc1 | 106% (inactive)
37 | COc1ccc(S(=O)(=O)NCCCNc2nccc(-n3ccc4cccnc43)n2)cc1 | 104% (inactive)
38 | CC(C)c1ccc2nc3ccc(C(=O)NCCN4CCN(c5ccccc5)CC4)cn3c(=O)c2c1 | 74.9% (inactive)
39 | Cn1c(/C=C/[N+](=O)[O-])cc2ccccc21 | 53.4% (inactive)
40 | CCN(CC)CCCCCNc1cc(OC(=O)c2ccccc2)cc2cccnc12 | 79.8% (inactive)
